Experimental data: ChEMBL document CHEMBL1961873, “Compounds: GSK PKIS; Assays: Nanosyn kinase panel” (2012)

Experiments:
[1] = target: MAP/microtubule affinity-regulating kinase 3 (Homo sapiens) (UniProt P27448); conditions: at 1 µM;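 note: reported values are averaged percent inhibition of MARK3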
[2] = target: T1, MAP/microtubule affinity-regulating kinase 4 (Homo sapiens) (UniProt Q96L34); conditions: at 0.1 µM
T1 sequence (whole entry): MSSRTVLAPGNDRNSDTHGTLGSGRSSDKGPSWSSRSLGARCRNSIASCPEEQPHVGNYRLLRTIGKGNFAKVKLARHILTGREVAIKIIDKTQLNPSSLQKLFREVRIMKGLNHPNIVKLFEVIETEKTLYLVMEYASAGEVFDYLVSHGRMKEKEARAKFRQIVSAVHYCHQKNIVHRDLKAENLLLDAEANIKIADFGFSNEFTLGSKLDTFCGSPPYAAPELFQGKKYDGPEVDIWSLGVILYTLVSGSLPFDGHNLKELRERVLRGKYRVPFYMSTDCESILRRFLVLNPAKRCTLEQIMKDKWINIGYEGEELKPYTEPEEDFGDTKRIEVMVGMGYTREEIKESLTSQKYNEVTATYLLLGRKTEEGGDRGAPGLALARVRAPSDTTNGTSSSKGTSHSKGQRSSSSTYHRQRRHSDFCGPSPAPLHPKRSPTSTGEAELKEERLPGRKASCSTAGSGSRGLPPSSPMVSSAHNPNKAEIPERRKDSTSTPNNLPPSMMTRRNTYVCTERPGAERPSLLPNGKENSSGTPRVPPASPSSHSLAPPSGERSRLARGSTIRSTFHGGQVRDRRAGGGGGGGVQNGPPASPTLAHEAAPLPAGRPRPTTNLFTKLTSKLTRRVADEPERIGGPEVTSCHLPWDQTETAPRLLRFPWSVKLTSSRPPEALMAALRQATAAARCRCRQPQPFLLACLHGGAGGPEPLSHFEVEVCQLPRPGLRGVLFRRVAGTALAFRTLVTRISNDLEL

[3] = target: T1, MAP/microtubule affinity-regulating kinase 4 (Homo sapiens); conditions: at 1 µM
[4] = target: Maternal embryonic leucine zipper kinase (Homo sapiens) (UniProt Q14680); conditions: at 0.1 µM
[5] = target: Maternal embryonic leucine zipper kinase (Homo sapiens) (UniProt Q14680); conditions: at 1 µM
[6] = target: MAP kinase-interacting serine/threonine-protein kinase 1 (Homo sapiens) (UniProt Q9BUB5); conditions: at 0.1 µM
[7] = target: MAP kinase-interacting serine/threonine-protein kinase 1 (Homo sapiens) (UniProt Q9BUB5); conditions: at 1 µM
[8] = target: MAP kinase-interacting serine/threonine-protein kinase 2 (Homo sapiens) (UniProt Q9HBH9); conditions: at 0.1 µM
[9] = target: MAP kinase-interacting serine/threonine-protein kinase 2 (Homo sapiens) (UniProt Q9HBH9); conditions: at 1 µM
[10] = target: Serine/threonine-protein kinase MARK2 (Homo sapiens) (UniProt Q7KZI7); conditions: at 0.1 µM
[11] = target: Serine/threonine-protein kinase MARK2 (Homo sapiens) (UniProt Q7KZI7); conditions: at 1 µM
[12] = target: PAS domain-containing serine/threonine-protein kinase (Homo sapiens) (UniProt Q96RG2); conditions: at 0.1 µM
[13] = target: PAS domain-containing serine/threonine-protein kinase (Homo sapiens) (UniProt Q96RG2); conditions: at 1 µM
[14] = target: Phosphorylase b kinase gamma catalytic chain, skeletal muscle/heart isoform (Homo sapiens) (UniProt Q16816); conditions: at 0.1 µM
[15] = target: Phosphorylase b kinase gamma catalytic chain, skeletal muscle/heart isoform (Homo sapiens) (UniProt Q16816); conditions: at 1 µM
[16] = target: T2, Phosphorylase b kinase gamma catalytic chain, liver/testis isoform (Homo sapiens) (UniProt P15735); conditions: at 0.1 µM
T2 sequence (whole entry): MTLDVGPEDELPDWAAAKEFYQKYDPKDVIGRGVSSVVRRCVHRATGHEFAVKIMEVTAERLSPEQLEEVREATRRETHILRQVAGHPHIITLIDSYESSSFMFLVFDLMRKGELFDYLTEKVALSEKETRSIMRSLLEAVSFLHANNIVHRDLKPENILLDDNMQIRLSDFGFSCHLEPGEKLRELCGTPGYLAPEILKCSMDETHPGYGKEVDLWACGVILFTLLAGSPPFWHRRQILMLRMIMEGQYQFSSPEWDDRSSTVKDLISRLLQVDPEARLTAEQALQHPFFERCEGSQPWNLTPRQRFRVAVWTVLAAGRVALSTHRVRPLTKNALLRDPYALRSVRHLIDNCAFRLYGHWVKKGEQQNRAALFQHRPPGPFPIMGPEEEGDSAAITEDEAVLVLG

[17] = target: T2, Phosphorylase b kinase gamma catalytic chain, liver/testis isoform (Homo sapiens); conditions: at 1 µM
[18] = target: Serine/threonine-protein kinase pim-1 (Homo sapiens) (UniProt P11309); conditions: at 0.1 µM
[19] = target: Serine/threonine-protein kinase pim-1 (Homo sapiens) (UniProt P11309); conditions: at 1 µM
[20] = target: Serine/threonine-protein kinase pim-2 (Homo sapiens) (UniProt Q9P1W9); conditions: at 0.1 µM;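 note: reported value is the mean percent inhibition of PIM2, measured in the GSK PKIS kinase inhibitor set screen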
Sequence of Serine/threonine-protein kinase pim-2 (Homo sapiens) (Q9P1W9 whole entry, looked up): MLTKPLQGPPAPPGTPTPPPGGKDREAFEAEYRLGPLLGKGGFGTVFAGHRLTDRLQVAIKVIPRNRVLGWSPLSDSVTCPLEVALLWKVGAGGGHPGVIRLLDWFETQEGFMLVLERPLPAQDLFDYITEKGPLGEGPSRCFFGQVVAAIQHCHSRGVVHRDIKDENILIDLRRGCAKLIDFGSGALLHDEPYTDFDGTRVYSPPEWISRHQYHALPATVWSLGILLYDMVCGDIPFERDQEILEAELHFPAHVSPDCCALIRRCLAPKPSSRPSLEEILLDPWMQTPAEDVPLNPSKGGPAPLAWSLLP

Sequence of PAS domain-containing serine/threonine-protein kinase (Homo sapiens) (Q96RG2 whole entry, the tested form may be a part, canonical isoform): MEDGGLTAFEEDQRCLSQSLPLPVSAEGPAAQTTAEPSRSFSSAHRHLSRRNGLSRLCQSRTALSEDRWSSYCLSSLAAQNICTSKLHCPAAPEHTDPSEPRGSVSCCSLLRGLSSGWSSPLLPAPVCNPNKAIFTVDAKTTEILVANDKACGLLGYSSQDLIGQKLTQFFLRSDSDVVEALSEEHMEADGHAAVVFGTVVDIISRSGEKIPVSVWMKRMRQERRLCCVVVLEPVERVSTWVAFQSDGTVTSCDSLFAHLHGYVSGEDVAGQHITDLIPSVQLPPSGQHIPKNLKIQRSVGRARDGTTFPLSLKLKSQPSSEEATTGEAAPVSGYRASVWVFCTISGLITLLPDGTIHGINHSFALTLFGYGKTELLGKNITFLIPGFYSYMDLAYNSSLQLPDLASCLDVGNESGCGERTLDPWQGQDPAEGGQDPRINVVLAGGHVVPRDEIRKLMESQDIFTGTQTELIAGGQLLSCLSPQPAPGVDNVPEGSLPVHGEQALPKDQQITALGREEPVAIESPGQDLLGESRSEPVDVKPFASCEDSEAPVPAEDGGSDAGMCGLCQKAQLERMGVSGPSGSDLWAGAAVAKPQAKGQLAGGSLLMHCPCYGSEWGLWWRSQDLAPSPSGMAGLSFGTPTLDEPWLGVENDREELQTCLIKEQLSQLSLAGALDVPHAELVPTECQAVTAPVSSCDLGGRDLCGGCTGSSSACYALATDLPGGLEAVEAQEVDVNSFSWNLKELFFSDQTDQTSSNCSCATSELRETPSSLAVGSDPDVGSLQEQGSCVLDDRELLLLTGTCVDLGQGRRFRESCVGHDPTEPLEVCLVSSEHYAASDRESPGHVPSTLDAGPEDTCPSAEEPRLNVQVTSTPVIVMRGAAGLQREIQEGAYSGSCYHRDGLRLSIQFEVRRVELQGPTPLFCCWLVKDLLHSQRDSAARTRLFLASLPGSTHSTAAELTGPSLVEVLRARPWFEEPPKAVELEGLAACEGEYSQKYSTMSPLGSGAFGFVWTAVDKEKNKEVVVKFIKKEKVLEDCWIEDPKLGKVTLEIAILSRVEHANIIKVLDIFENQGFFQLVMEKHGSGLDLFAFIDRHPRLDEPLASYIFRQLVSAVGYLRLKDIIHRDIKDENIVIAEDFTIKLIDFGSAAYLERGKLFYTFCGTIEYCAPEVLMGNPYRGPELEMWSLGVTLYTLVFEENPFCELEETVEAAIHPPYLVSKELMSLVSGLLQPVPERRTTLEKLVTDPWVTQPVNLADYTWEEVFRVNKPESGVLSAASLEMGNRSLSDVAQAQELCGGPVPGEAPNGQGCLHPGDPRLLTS
Sequence of MAP kinase-interacting serine/threonine-protein kinase 2 (Homo sapiens) (Q9HBH9 whole entry, looked up): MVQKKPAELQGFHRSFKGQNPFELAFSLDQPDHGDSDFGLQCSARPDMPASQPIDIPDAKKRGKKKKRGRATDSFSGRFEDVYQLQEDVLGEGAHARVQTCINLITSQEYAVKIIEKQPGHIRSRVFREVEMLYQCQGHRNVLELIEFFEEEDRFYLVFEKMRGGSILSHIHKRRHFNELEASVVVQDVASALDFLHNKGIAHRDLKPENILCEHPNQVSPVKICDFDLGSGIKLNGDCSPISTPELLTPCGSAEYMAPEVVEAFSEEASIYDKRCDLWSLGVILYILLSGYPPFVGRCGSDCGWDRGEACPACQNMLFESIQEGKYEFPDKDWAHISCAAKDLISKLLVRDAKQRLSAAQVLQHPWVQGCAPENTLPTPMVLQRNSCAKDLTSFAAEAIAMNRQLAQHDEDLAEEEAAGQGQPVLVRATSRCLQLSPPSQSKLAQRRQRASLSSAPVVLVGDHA
Sequence of Serine/threonine-protein kinase pim-1 (Homo sapiens) (P11309 whole entry, looked up): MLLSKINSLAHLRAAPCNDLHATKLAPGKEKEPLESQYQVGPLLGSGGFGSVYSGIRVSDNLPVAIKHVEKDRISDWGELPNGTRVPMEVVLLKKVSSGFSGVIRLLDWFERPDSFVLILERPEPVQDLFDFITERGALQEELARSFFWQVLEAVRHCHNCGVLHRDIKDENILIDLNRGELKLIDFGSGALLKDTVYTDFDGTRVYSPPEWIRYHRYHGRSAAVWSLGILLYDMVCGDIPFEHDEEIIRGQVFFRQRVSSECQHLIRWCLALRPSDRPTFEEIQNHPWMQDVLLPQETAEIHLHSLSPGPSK
Sequence of MAP/microtubule affinity-regulating kinase 3 (Homo sapiens) (P27448 whole entry, looked up): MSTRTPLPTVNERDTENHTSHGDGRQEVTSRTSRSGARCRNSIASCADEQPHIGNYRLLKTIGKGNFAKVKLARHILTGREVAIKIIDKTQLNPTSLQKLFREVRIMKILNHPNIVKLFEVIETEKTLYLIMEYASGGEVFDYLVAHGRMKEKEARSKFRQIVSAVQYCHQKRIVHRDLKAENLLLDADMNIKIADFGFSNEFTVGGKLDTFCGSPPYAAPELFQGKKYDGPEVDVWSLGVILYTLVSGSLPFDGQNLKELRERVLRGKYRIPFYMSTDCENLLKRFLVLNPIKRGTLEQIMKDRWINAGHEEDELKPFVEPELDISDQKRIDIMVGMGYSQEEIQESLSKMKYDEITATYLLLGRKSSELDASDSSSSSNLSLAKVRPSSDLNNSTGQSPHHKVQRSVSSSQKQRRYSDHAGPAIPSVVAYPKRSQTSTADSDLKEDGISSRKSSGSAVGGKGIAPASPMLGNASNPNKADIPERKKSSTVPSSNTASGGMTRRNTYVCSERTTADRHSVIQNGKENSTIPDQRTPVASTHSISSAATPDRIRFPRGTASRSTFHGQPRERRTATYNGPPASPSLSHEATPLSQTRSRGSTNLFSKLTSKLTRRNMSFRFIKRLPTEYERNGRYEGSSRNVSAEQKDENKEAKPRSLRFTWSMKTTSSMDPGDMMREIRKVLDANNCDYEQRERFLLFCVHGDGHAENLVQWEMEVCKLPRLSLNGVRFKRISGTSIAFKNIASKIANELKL
Sequence of Maternal embryonic leucine zipper kinase (Homo sapiens) (Q14680 whole entry, looked up): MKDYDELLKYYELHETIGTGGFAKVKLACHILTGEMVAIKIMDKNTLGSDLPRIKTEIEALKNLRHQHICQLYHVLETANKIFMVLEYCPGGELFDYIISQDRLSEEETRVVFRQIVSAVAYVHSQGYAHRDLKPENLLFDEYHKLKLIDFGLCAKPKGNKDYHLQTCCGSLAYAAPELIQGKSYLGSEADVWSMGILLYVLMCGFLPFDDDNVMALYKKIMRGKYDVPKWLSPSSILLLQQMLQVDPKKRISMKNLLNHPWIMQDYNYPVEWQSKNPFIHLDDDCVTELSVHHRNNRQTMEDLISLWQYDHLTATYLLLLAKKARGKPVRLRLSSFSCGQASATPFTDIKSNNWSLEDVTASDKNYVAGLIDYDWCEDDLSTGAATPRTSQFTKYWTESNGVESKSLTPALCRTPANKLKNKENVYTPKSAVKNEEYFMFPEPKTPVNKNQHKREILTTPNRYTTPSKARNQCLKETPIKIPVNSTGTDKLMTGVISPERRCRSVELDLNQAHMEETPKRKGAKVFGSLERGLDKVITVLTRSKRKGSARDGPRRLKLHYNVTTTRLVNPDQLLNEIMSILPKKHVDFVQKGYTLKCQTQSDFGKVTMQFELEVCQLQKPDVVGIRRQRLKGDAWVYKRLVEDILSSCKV
Sequence of MAP kinase-interacting serine/threonine-protein kinase 1 (Homo sapiens) (Q9BUB5 whole entry, looked up): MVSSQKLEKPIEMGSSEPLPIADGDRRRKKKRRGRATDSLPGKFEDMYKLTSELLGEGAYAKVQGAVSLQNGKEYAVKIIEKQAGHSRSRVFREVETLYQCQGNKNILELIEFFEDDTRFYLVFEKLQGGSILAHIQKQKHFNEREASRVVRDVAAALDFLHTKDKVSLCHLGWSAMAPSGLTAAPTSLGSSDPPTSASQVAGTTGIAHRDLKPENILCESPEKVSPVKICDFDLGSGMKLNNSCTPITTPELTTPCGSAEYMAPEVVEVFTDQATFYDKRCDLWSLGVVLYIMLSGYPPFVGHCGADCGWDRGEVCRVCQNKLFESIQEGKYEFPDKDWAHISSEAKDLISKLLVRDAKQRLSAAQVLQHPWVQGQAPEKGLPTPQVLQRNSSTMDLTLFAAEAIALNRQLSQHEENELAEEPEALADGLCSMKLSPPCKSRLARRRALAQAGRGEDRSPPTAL
Sequence of Phosphorylase b kinase gamma catalytic chain, skeletal muscle/heart isoform (Homo sapiens) (Q16816 whole entry, looked up, canonical isoform): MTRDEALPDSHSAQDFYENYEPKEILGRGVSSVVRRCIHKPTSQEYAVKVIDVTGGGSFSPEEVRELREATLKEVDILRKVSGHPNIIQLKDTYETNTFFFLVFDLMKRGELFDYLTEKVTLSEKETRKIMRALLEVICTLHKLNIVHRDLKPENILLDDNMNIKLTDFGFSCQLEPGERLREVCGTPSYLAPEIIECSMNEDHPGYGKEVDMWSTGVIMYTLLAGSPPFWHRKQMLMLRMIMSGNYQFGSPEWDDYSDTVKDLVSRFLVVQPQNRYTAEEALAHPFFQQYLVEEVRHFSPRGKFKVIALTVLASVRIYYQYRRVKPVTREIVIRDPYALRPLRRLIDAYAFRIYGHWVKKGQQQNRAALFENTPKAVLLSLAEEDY

| Structure (SMILES) | inhibition [1] [%] | inhibition [2] [%] | inhibition [3] [%] | inhibition [4] [%] | inhibition [5] [%] | inhibition [6] [%] | inhibition [7] [%] | inhibition [8] [%] | inhibition [9] [%] | inhibition [10] [%] | inhibition [11] [%] | inhibition [12] [%] | inhibition [13] [%] | inhibition [14] [%] | inhibition [15] [%] | inhibition [16] [%] | inhibition [17] [%] | inhibition [18] [%] | inhibition [19] [%] | inhibition [20] [%] |
| --- | --- | --- | --- | --- | --- | --- | --- | --- | --- | --- | --- | --- | --- | --- | --- | --- | --- | --- | --- | --- |
| ON=C1CCc2cc(-c3nc(C4CCNCC4)[nH]c3-c3ccncc3)ccc21 | 3.01 | 0.47 | 1.99 | -0.02 | 1.75 | 0.86 | 3.6 | 0.66 | 0.78 | -1.2 | 2.57 | 0.03 | -0.46 | 0 | 1.5 | 0.29 | -2.23 | 1 | 0.9 | 0.25 |
| CN(C)C(=O)O[C@@H]1CN[C@@H](C#Cc2cc3ncnc(Nc4ccc(OCc5cccc(F)c5)c(Cl)c4)c3s2)C1 | -0.12 | 0.74 | 1.37 | -0.39 | 3.35 | 0.76 | 3.62 | 0.4 | 5.87 | 0.66 | 1.06 | -0.1 | -0.12 | 0.51 | -3.21 | 1.07 | -1.09 | 1.41 | 0.48 | 0.15 |
| Cc1ccc(NC(=O)CC2CC2)cc1-c1ccc(C(=O)NCC2CC2)cc1 | 1.71 | 1 | -0.01 | 4.17 | 2.02 | 2.59 | 7.07 | 1.63 | 5.54 | -1.05 | 0.03 | -0.28 | 0.77 | 3.12 | 5.93 | 4.45 | 4.9 | 1.51 | 0.73 | -0.33 |
| NS(=O)(=O)c1ccc(NC=C2C(=O)Nc3ccc4ncsc4c32)cc1 | 60.7 | 21 | 58.7 | 62.7 | 94.4 | 9.09 | 39.2 | 3.84 | 18.1 | 14 | 46.2 | 0.44 | -0.6 | 20.3 | 66.4 | 8.94 | 32.1 | 2.48 | 9.5 | 1.26 |
| [O-][S+]1CCN(Cc2ccc(-c3ccc4ncnc(Nc5ccc(OCc6ccccc6)c(Cl)c5)c4c3)o2)CC1 | 2.17 | 1.29 | 2.1 | 2.37 | 5.78 | 1.69 | 5.98 | 0.13 | 8.54 | 0.59 | 2.27 | 0.68 | -0.53 | 3.63 | 3.41 | 2.31 | -0.04 | 0.56 | 1.25 | 0.46 |
| Cc1ccc2c(-c3ccnc(Nc4ccc5c(c4)OCCO5)n3)c(-c3ccc(C(F)(F)F)cc3)nn2n1 | 5.36 | 1.96 | 3.07 | -1.46 | 0.19 | 0.37 | -0.05 | 0.66 | 1.73 | -0.06 | 2.02 | 1.16 | 1.48 | 3.21 | 1.99 | 1.58 | 1.14 | -0.32 | 0.3 | 0.44 |
| Nc1nccc(-c2c(-c3ccc(F)cc3)ncn2CCCN2CCOCC2)n1 | 8.72 | 1.4 | 1.82 | 9.7 | 2.83 | 2.6 | 7.69 | 1.53 | 0.94 | 3.08 | 1.26 | -0.18 | 0.84 | 5.3 | 5.42 | 3.78 | 4.82 | 1.45 | 0.82 | 0.76 |
